# PubChem BioAssay (Tox21)
# Values without a mark were called inactive. Calls come from the whole dose curve. Where a SMILES comes first, the peptide text is derived from it.
# Biological target: Thyrotropin-releasing hormone receptor (Homo sapiens) (UniProt P34981)
# Assay: qHTS assay to identify small molecule agonists of the thyrotropin-releasing hormone receptor (TRHR) signaling pathway (AID 1346891);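 note: HEK293 cells expressing TRHR with calcium dye readout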
# Settings: TRHR-HEK293 calcium fluorescence, agonist mode; series mostly up to 57.6 µM; activation: at the top concentration
# Text: National Center for Advancing Translational Sciences [NCATS] NIH Chemical Genomics Center [NCGC] U.S. Environmental Protection Agency [EPA] National Institutes of Environmental Health Sciences [NIEHS] National Toxicology Program [NTP] Assay overview: Thyrotropin-releasing hormone (TRH) receptor (TRHR) is a G-protein-coupled receptor which binds the tripeptide thyrotropin releasing hormone. TRHR is found in the brain and, when bound by TRH, acts (through phospholipase C) to increase intracellular inositol trisphosphate. It plays a crucial role in the anterior pituitary where it controls the synthesis and secretion of thyroid stimulating hormone and prolactin. The TRHR-Hek293 assay is a cell-based assay, and it has the potential to screen G protein-coupled receptors. A compound/drug can either activate (agonist) or suppress (antagonist) GPCRs that can be monitored by levels of intracellular calcium. Using this assay, the Tox21 10K compound library was screened to identify potential TRHR agonists.
# Assay Protocol Summary: The TRHR-Hek293 cells were dispensed at 1500cells/4uL/well in 1536-well black-clear bottom plates using a Multidrop dispenser. After the assay plates were incubated at a 37 C/5% CO2 incubator for 18 hours, 4 uL of Dye-Loading Solution was added to each well. The plates were incubated at 37 C for 2 hours. For agonist mode, 23 nL of compounds dissolved in DMSO, positive controls or DMSO only was transferred to the assay plate by a pin tool. The fluorescence intensity in the plates was measured using FDSS 7000EX kinetic plate reader for 3 min at 1 sec intervals. Each test compound was measured at 15 concentrations and in triplicates.
# % is set by controls: 0 for no effect and ±100 for the full control effect.
# Sequence of Thyrotropin-releasing hormone receptor (Homo sapiens) (P34981 whole entry, looked up): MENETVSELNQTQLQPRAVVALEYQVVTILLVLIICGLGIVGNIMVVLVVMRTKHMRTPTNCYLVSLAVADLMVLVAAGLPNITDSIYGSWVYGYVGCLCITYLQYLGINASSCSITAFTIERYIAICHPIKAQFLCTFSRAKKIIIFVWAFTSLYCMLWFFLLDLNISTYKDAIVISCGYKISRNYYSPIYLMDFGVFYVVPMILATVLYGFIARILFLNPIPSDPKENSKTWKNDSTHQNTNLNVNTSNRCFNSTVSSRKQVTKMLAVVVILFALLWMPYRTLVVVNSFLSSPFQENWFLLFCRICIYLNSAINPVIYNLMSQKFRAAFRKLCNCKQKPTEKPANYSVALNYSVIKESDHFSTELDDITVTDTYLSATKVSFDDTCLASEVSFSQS
row,SMILES,activation
1,CCCCOC(=O)[C@H](C)O,-0.588%
2,CC(=O)C(C)O (stereo not given),-0.161%
3,O/N=C/C=N/O,-0.0759%
4,C=CC(=O)OCC1CCCO1 (stereo not given),-0.0944%
5,CN(C)C(C)(C)CO,-0.0675%
6,CC(=O)OCC(=O)Nc1cc(C#N)cc(NC(=O)COC(C)=O)c1Cl,0.163% [at 26.5 µM]
7,CCCCOCCOC(=O)COc1ccc(Cl)cc1Cl,0.702%
8,Cn1c(=O)c2[nH]c(Br)nc2n(C)c1=O,-0.322% [at 26.5 µM]
9,CCOc1cccc(N)c1,-0.345%
10,O=C(O)c1cc2ccccc2nc1C(=O)O,0.0451%
11,CC(=O)N[C@@H](CO)C(=O)N[C@@H](CC(=O)O)C(=O)N[C@@H](CCCCN)C(=O)N1CCC[C@H]1C(=O)O (Ac-SDKP-OH),0.325% [at 26.5 µM]
12,CC(=O)c1cc(C)oc1C,-0.119%
13,CC(C)COC(=O)c1ccccc1,-0.557%
14,COS(=O)(=O)O,-0.343%
15,C=CCSSCCC,-0.0109%
16,CNCCS(=O)(=O)O,-0.272%
17,CC1(C)[C@H]2CC[C@](C)(C2)[C@H]1O,0.0227%
18,O=C1OCCO1,-0.239%
19,CCC(C(=O)OCCN1CCOC(c2ccccc2)C1C)c1ccccc1 (stereo not given),0.673% [at 26.5 µM]
20,C[C@]12CCC(=O)C=C1CC[C@H]1[C@@H]3CC[C@](O)(C(=O)CO)[C@@]3(C)C[C@H](O)[C@@]12F,-0.492% [at 26.5 µM]

row,SMILES,activation
1,CC(C)OC(=O)CCC(=O)OC(C)C,0.17%
2,Nc1nnnn1-c1ccccc1,0.113% [at 26.5 µM]
3,CC(=O)CCc1ccc(OC(C)=O)cc1,-0.0421%
4,COc1cc2c(cc1OC)CN(C(=O)[C@H](C)N[C@@H](CCc1ccccc1)C(=O)O)[C@H](C(=O)O)C2,-0.133% [at 26.5 µM]
5,C/C=C(\C)C(=O)OCCc1ccccc1,0.0506%
6,CCC(=O)Oc1ccc2c(c1)CC[C@@H]1[C@@H]2CC[C@@]2(C)[C@H]1C[C@@H](OC(=O)CC)[C@@H]2OC(=O)CC,-0.0785% [at 26.5 µM]
7,CCCc1ccc(O)cc1,0.713%
8,N[C@@H](CSCCCO)C(=O)O,-0.038% [at 11.8 µM]
9,Cc1ccc2c(c1)C(=O)c1ccccc1C2=O,1.4%
10,CCCCSCCCC,0.124%
11,C[C@H]1[C@@H](c2ccccc2)NC(=O)N1C,2.1%
12,CCCCCCC1(C)CCC(=O)O1 (stereo not given),0.496%
13,CC(C)NCC(O)c1ccc2ccccc2c1 (stereo not given),0.0978% [at 26.5 µM]
14,COC(=O)c1cccc(Cl)c1,-0.413%
15,CCOc1ccccc1OCC1CNCCO1 (stereo not given),-0.136% [at 26.5 µM]
16,CC(=O)Nc1ccc(OC(=O)c2ccccc2OC(C)=O)cc1,0.706% [at 26.5 µM]
17,O=C(O)CCCCCC(=O)O,-0.413%
18,CCCCCCCCCCOC(C)=O,0.0323%
19,O=C(O)CONC(=O)c1ccccc1,-0.801%
20,Cc1ccc(C(C)NC(=O)[C@@H](NC(=O)OC(C)C)C(C)C)cc1 (stereo not given in full),-0.215%
